From PubChem BioAssay AID488969 (Vanderbilt High Throughput Screening Facility, 2010) come the findings set out here.

The structures appear in SMILES notation. Whole data set: some 110,000 compounds, median “z-score” near -0.1, cut for the highest 2% near 2. For the sample, the highest values were picked, then their nearest neighbours and some compounds at random. The source made the active and inactive calls.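 The calls were made as follows: active = z-score in the third read window above 3 or below -3; inactive = the rest.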

For this assay, the target named is Metabotropic glutamate receptor 8 (Rattus norvegicus) (UniProt P70579). The assay can be described thus: rat mGluR8 modulators via GIRK flux, primary screen, cell-based, thallium flux, HTS (AID 488969). As to conditions: HEK293 rat mGluR8, GIRK (G protein-gated inwardly rectifying potassium channel) thallium flux, FluoZin2; at 10 µM; stronger effect = higher value; submaximal glutamate (EC20) added with thallium.
Metabotropic glutamate receptor 8 (Rattus norvegicus), sequence (P70579 whole entry, looked up): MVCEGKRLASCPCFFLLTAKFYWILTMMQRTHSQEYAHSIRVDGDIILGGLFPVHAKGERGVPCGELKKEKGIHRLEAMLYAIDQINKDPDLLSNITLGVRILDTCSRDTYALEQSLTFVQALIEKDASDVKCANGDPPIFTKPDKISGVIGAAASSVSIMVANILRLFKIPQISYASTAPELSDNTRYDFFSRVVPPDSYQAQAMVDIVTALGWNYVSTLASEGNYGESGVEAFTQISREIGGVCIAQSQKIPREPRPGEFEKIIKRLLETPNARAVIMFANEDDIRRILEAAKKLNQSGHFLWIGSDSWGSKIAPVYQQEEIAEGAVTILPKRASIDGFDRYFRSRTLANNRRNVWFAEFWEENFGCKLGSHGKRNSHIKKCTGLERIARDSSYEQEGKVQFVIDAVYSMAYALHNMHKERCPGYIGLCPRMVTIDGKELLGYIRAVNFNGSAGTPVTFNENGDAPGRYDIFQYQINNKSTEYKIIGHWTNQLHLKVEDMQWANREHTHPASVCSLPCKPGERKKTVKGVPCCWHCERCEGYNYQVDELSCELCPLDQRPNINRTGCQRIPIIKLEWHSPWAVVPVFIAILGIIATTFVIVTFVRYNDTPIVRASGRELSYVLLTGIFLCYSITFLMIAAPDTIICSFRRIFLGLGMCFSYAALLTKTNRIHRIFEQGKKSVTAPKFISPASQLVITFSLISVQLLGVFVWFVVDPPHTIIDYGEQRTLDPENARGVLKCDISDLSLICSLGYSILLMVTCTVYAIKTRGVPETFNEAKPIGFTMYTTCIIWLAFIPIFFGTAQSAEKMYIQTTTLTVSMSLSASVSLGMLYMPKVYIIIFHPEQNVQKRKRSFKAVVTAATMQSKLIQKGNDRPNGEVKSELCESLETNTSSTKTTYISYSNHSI
`COc1cccc(-c2nnc(-c3ccc(C(F)(F)F)cc3)o2)c1`: the z-score is -0.245.

`O=C(CCn1c(=S)[nH]c2ccccc2c1=O)N1CCOCC1` displayed a z-score of 0.695.

Take `CC(C)N(CCNC(=O)C1CCN(S(=O)(=O)N2CCOCC2)CC1)Cc1ccccc1`: the z-score turned out to be 0.267.

`CC(C)OC(=O)c1c(NS(=O)(=O)c2ccccc2)sc2c1CCCC2`: the z-score is 12.3 (active).

As for `Cc1noc2c1C(c1ccc(N(C)C)cc1)C1=C(CC(C)(C)CC1=O)N2` (stereo unspecified), the z-score is -0.142.

Turning to `NC(=O)CSc1ncc(-c2ccccc2)[nH]1`, the z-score is 0.142.

`CCOC(=O)c1sc(Nc2nc3c(OC)cccc3s2)cc1C` had a z-score of -0.137.

The molecule `CCOc1ccc(NC(=O)CCNc2c(N3CCCC3)c(=O)c2=O)cc1` displayed a z-score of -0.437.

For `O=c1c(-c2ccccc2)nc(-c2ccccc2)cn1O`, the z-score stood at 2.86.

The molecule `OCCN(Cc1ccccc1)CC1CCCCC1` displayed a z-score of 0.614.

Molecule `Cc1noc(/C=C/N(C)C)c1S(=O)(=O)N1CCCC(C(=O)NCc2ccc(F)cc2)C1` (stereo unspecified) displayed a z-score of 2.21.

As to `Cc1nc2c(C)cccc2cc1C(=O)N/N=C/c1cccnc1`, the z-score stood at -0.392.

On to `O=[N+]([O-])c1ccccc1-c1cc(-c2ccccc2O)n[nH]1`, for which the z-score is -0.676.

Consider `CC(=O)c1sc(Nc2nc3ccc(F)cc3s2)nc1C`, for which the z-score is 0.302.

With `O=C(O)c1ccc(NC(=S)NC2CCCCC2)cc1`, the z-score was 0.13.

Molecule `COC(=O)c1cc(NC(=O)C23CCC(C)(C(=O)O2)C3(C)C)cc(C(=O)OC)c1` (stereo unspecified) returned a z-score of 0.577.

As for `O=C(NS(=O)(=O)c1ccccc1)c1ccccc1O`, the z-score is 0.0922.

Molecule `CS(=O)(=O)c1ccc(Cl)c(NC(=O)c2cccc(Br)c2)c1` displayed a z-score of -0.236.

Molecule `Cc1ccc(OCC(=O)Nc2oc(-c3ccccc3)c(-c3ccccc3)c2C#N)cc1` showed a z-score of -0.212.

Regarding `S=C(NN=C1CCCCCC1)Nc1ccc(Cl)cc1`, the z-score was 9.7 (active).

With `Cc1ccc2c(CC(=O)NCc3ccc4c(c3)OCO4)coc2c1`, the z-score was 0.281.

On to `CC(NC(=O)NC1CCCCC1)C(c1cccs1)N1CCN(Cc2ccccc2)CC1` (stereo unspecified), for which the z-score came to -1.18.

`CC(C)OCCCNC(=O)c1cccc(NC(=O)c2ccccc2)c1` displayed a z-score of 2.99.

In the case of `CC(/C=N/NC(=O)c1ccc(CN2c3cccc4cccc(c34)S2(=O)=O)cc1)c1ccccc1` (stereo unspecified), the z-score is -0.557.

Consider `CC1=C(C(=O)NCc2ccccc2)C(c2ccccc2OCC(N)=O)NC(=O)N1` (stereo unspecified), for which the z-score was determined as 0.226.

For `C=CCNc1cnn(CC(C)=O)c(=O)c1Br`, the z-score is -0.0909.

For `Cc1cccc(-n2c(O)c(/C=N/NC(=O)c3ccccc3Cl)c3ccccc3c2=O)n1`, the z-score is 5.65 (active).

Molecule `Cn1c(=O)c([N+](=O)[O-])c(NCc2ccccc2)c2ccccc21` gave a z-score of -0.608.

`O=C(CCS(=O)(=O)c1ccccc1)Nc1nc2c(s1)COc1ccccc1-2`: the z-score is -0.504.

As for `O=C(NCc1cccs1)c1nc2c(nnn2Cc2ccc(F)cc2)c(=O)[nH]1`, the z-score is -1.

`CCOC(=O)/C(C(N)=NC(C)C)=C(\O)c1ccccc1`: the z-score is 0.0345.

In turn, `COc1cc(/C=N/NC(=S)NCc2ccco2)cc(OC)c1OC` returned a z-score of -0.66.

`COC(=O)c1ccc2c(=O)n(CCO)c(=S)[nH]c2c1` displayed a z-score of 0.000255.

`Cc1ccc(CSc2ccc(-c3ccco3)nn2)cc1`: the z-score stood at 0.361.

Regarding `C=CCNC(=O)COc1ccc(Br)cc1Cl`, the z-score is 0.0502.

`O=C(C1CCCN1S(=O)(=O)c1cccc2cccnc12)N1CCc2ccccc2C1` (stereo unspecified) had a z-score of -0.115.

For `CCc1cccc(NC(=O)Cn2cc3c(n2)CCCC3)c1`, the z-score was 0.22.

`COc1ccc(Nc2cc(C(=O)NCc3ccco3)c3ccccc3n2)cc1` gave a z-score of -0.00632.

`Cc1ccc(-c2nc3cnccn3c2Nc2c(C)cccc2C)o1` showed a z-score of -0.399.

`COCC(=O)Nc1ccc([N+](=O)[O-])cc1C` returned a z-score of 2.3.

With `CC1(C)CC(c2csc(N)n2)CCO1` (stereo unspecified), the z-score was 0.945.

As for `COc1ccccc1/C=N/NC(=O)CC(=O)NCc1cccnc1`, the z-score came to -0.2.

For `O=S(=O)(Nc1nc(-c2sccc2Cl)cs1)c1cc(Cl)ccc1Cl`, the z-score was 3.41 (active).

Molecule `CCn1c(-c2nn(C)c(C)c2Cl)n[nH]c1=S` displayed a z-score of -0.461.

`CCCCNS(=O)(=O)c1ccc(S(=O)(=O)NCc2ccncc2)cc1`: the z-score came to 2.5.

As for `O=C1CN(C(=O)CSc2nc3ccccc3c(=O)n2Cc2ccc(F)cc2)c2ccccc2N1`, the z-score is 3.79 (active).

`CC(=C1C(=O)c2ccccc2C1=O)N1CCN(Cc2ccccc2)CC1` showed a z-score of -0.06.

Consider `CCOC(=O)C(CCCCOc1cccc(CC)c1)C(=O)OCC`, for which the z-score is 3.18 (active).

`CCC(C(=O)Nc1nc(C)cs1)c1ccccc1` (stereo unspecified) gave a z-score of -0.691.

`CCSc1ncnc2sc3c(c12)CCC3` gave a z-score of -0.0891.

The molecule `CCOC(=O)c1c(C)[nH]c(C(=O)OCCOc2ccccc2C)c1C` came in with a z-score of -0.0787.

`CCSc1ncnc2sc(C)c(C)c12` displayed a z-score of -0.112.

On to `O=C(COc1ccccc1)NC(=S)Nc1ccc2c(c1)Cc1ccccc1-2`, for which the z-score is 6.86 (active).

Regarding `COc1ccc(NC(=O)CSc2nc3ccccc3c(=O)n2CCCN2CCCCC2)c(OC)c1`, the z-score was 3.69 (active).

Regarding `CCc1nc2cc([N+](=O)[O-])c([N+](=O)[O-])cc2[nH]1`, the z-score was -0.0776.

For the molecule `CN1C(=O)NC(c2ccccc2)C2=C1CN(Cc1ccccc1)C2=O` (stereo unspecified), the z-score is 7.33 (active).

In the case of `CCCn1c(SCC(=O)N2N=C3/C(=C/c4ccc(OC)cc4)CCCC3C2c2ccc(OC)cc2)n[nH]c1=O` (stereo unspecified), the z-score is -0.0176.

For the molecule `O=C(NCC1CCCO1)C(c1cccs1)N(Cc1cccs1)C(=O)Cn1nnc(-c2cccs2)n1` (stereo unspecified), the z-score is -0.109.

Consider `Cc1[nH]n(-c2ccc(F)cc2)c(=O)c1/C=N/c1sc2c(c1C#N)CCCC2`, for which the z-score was 13 (active).

Molecule `CNc1ccc(Br)cc(C(=O)/C=C/c2ccc3c(c2)OCO3)c1=O` had a z-score of 0.111.

For `Cc1ccc(S(=O)(=O)c2c(C)cc(C)nc2Cl)cc1`, the z-score is -0.0793.

`Cc1ccccc1NC(=O)C1CCCN1S(=O)(=O)c1cccc2cccnc12` (stereo unspecified) registered a z-score of -0.0844.

On to `CNC(=S)N/N=C(\C)c1ccc(N2CCOCC2)cc1`, for which the z-score is 0.456.

Take `O=C(Nc1cccnc1)C(Cc1ccccc1)n1cccc1` (stereo unspecified): the z-score is 0.0231.

`CCC(=O)N/C(=N\OCc1ccc(F)cc1)c1nonc1NC(=O)CC` yielded a z-score of -0.064.

Regarding `Cc1onc(-c2ccccc2)c1C(=O)Nc1ccc(N2CCOCC2)cc1`, the z-score is -0.074.

Regarding `CC1CCN(CCn2c(=S)[nH]c3ncccc3c2=O)CC1`, the z-score is 4.47 (active).

In turn, `O=C(CSc1nnc(NC2CCCCC2)s1)NN1C(=O)NC2(CCCCC2)C1=O` returned a z-score of 0.151.

Regarding `CCOC(=O)/C(=N\Nc1ccc(OC)cc1)c1csc(Nc2ccccc2)n1`, the z-score is 0.551.

Turning to `CC1(C)CC(c2nc(-c3ccc(Cl)cc3)cs2)CCS1` (stereo unspecified), the z-score stood at 0.117.

Regarding `CC(C)c1nnc(SCC(=O)NCc2ccc3c(c2)OCO3)n1C`, the z-score is -0.49.

With `C=CCC(NCc1ccco1)c1ccc(OC)cc1OC` (stereo unspecified), the z-score was -0.246.

As to `C/C(=N\NC(=O)c1ccc(C)cc1C)c1ccc(-n2ccnc2)cc1`, the z-score is -0.0942.

Molecule `CCOC(=O)CNS(=O)(=O)c1ccc(C(=O)O)cc1` displayed a z-score of 0.207.

On to `COc1cc(NC(=O)C(=O)NNC(=O)C2CCCCC2)c(OC)cc1Cl`, for which the z-score was 3.98 (active).

Regarding `O=C1OCCC1Sc1nc2cc(Cl)ccc2n1Cc1ccccc1` (stereo unspecified), the z-score was 6.69 (active).
